# HT1080NT lethal: kills 2HG-producing HT-1080-NT fibrosarcoma cells | Potency, µM (doses to about 46.1 µM), inactives show at the top dose activity, negative = less viability, hits mostly cytotoxic | AID 686970 | actives 1.6% (n = 360,000) | HT-1080-NT fibrosarcoma viability, CellTiter-Glo ATP luminescence, 48 h;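 also: NT is the 2HG producing partner of a matched IDH1 knockdown line; 0% = DMSO-treated cells and -100% = media-only wells without cells; nearly all actives have a fitted effect of over 55% in size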
#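 HT-1080-NT fibrosarcoma cells (2HG-overproducing), 750 cells/well in RPMI with 5% FBS, dosed after 2 h and incubated 48 h at 37C. CellTiter-Glo luminescence normalized to DMSO and no-cell wells; concentration-response curves fitted and classed.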
# HepG2 viability: HepG2 cytotoxicity, counter-screen for TGF-b inhibitors; AID 588856; Potency, µM (series often up to 46.1 µM), inactives show top-dose activity change, negative = cytotoxicity, most hits filed as cytotoxic; actives 0.76% (n = 410,000); HepG2 CAGA-GFP viability, ATP luminescence, 18 h
#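 HepG2 CAGA-GFP cells (1000/well, DMEM with 1% FBS) received compound, then TGF-beta at 500 pg/mL final, and were incubated 18 hours at 37 degrees C. Viability was read by CellTiter-Glo luminescence. Media-only wells were set as complete cell-killing and DMSO as no toxicity.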
# TGFb inhibitor: blocks TGF-b signaling | HepG2 CAGA-GFP TGF-b/SMAD3 reporter, GFP fluorescence, 18 h; TGF-beta stimulated, 500 pg/mL final | Potency, µM (doses to about 46.1 µM), without a hit: at the top dose activity, negative = inhibition, most hits filed as inhibitors | actives 1.2% (n = 410,000) | AID 588855; also: % is scaled to controls: 0 for no effect and ±100 for the full control effect; nearly all actives have a fitted effect of over 65% in size
#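 HEPG2 CAGA-GFP, 1000 cells/well; 2 h settle, 37 C; cpd via pin tool; TGF-b 500 pg/mL final; 18 h, 37 C; GFP imaging ex488/em500-530; %Activity normalised to -TGF-b and +DMSO controls; CRC fit, curve class.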
# DT40 TDP1 no CPT: qHTS for Inhibitors of human tyrosyl-DNA phosphodiesterase 1 (TDP1): qHTS in cells in absence of CPT; DT40 Tdp1-/- hTDP1 cells, no CPT, ATP luminescence, 48 h; AID 686978, 2013; Potency, µM (series often up to 46.2 µM), for the others: top-dose activity change, negative = growth inhibition, actives largely listed as inhibitors; actives 15% (n = 420,000); also: % is scaled to controls: 0 for no effect and ±100 for the full control effect; nearly all actives have a fitted effect of over 55% in size
#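 Camptothecin absent (DMSO only). Human TDP1-complemented DT40 knockout cells, 400 cells/well, 37 °C for minimum 48 hr; ATP measured via CellTiter-Glo, 30 min dark incubation, luminescence.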
# HT1080 IDH1KD tx: kills HT-1080 cells with IDH1 knockdown; actives 2% (n = 360,000); AID 686971; HT-1080 IDH1 knockdown viability, ATP luminescence, 48 h; Potency, µM (highest dose often 46.1 µM), inactives show at the highest dose activity, negative = toxicity, actives largely listed as cytotoxic;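 also: 0% = DMSO wells and -100% = cell-free medium wells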
#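 Using the IDH1-knockdown HT-1080 line run in the same batch and compound series as the NT line, viability after 48 h at 37 °C was determined by CellTiter-Glo luminescence and expressed as % activity.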
# DT40 TDP1 CPT: DT40-hTDP1 cell growth loss with CPT | chicken DT40 Tdp1-/-;hTDP1 cells + 20 nM CPT, ATP luminescence, 48 h | Potency, µM (highest dose often 46.2 µM), for the others: at the highest dose activity change, negative = growth inhibition, usual class: inhibitors | actives 12% (n = 420,000) | AID 686979; also: % is scaled to controls: 0 for no effect and ±100 for the full control effect; nearly all actives have a fitted effect of over 55% in size
#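 Chicken DT40 Tdp1-/- cells stably complemented with human TDP1 were seeded at 400 cells/well in medium containing 20 nM camptothecin, exposed to pin-transferred compounds, and grown at 37 °C for at least 48 hr. Viability was read as ATP luminescence.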
# Starred values were filed as active, the others as inactive; ? = inconclusive; · = no result shown; [ ] = another dose, or the depositor's remark. Shown are actives, neighbours in structure and some others; about 17% of the full set was active somewhere. Calls follow the shape of the dose curve; as a rule, active = well fitted curve in the direction sought with a large enough effect; inconclusive = small, poorly fitted or top-dose-only effect, or another doubt; inactive = no such curve, though single readings can be large; an effect the other way counts as inactive or inconclusive. Potency is read from the fitted curve at half-maximal effect.
SMILES,HT1080NT lethal,HepG2 viability,TGFb inhibitor,DT40 TDP1 no CPT,HT1080 IDH1KD tx,DT40 TDP1 CPT
O=C(c1ccccc1C(F)(F)F)N1CCOc2c(cc(-c3nc4ccccc4s3)cc2OC2CCOC2)C1 (stereo not drawn),·,·,·,-5.5%,·,22.6%[9.04 µM]
CCn1c([N+](=O)[O-])nc2c1c(=O)[nH]c(=O)n2C,18.4µM*,-126.0%,10µM*,1.84µM*,20.6µM*,2.31µM*
Cc1cccc(N2CCN(C(=O)C3CCN(S(=O)(=O)c4c(C)noc4C)CC3)CC2C)c1 (stereo not drawn),-5.8%,4.4%,?,9.2µM*,0.0%,8.2µM*
OCC[C@H]1C[C@H](O)[C@@H](O)[C@@]2(OCCCc3ccccc32)O1,?,5.8%,8.4%,-2.0%,10.3%,8.7%
COCC(=O)OCC(=O)c1cc(C)n(-c2ccc(Br)cc2)c1C,4.5%,3.0%,0.0%,-19.3%,12.0%,?
CC(/C=C/c1ccc(N(C)C)cc1)=N/N=C1/NC(=O)CC(C(=O)Nc2ccc(Cl)cc2)S1 (stereo not drawn),?,-38.3%,10µM*,-22.7%,16.4µM*,-28.1%
COc1cccc(N2CCN(C(=O)CCn3nc(C)c(S(=O)(=O)N4CCCC4)c3C)CC2)c1,·,-7.9%,-16.1%,14.6µM*,·,?
CN(C)c1cccc(-c2nnc(SCC(=O)NCc3ccco3)n2C)c1,·,10.8%,-0.5%,0.1%,·,-9.7%
COc1ccc(-c2cc(C(=O)N3CCCC(C(F)(F)F)C3)c3ccccc3n2)cc1OC (stereo not drawn),-16.7%,-18.7%,2.8%,20.6µM*,-0.7%,?
CCCCn1c(-c2ccsc2)nc2c1c(=O)[nH]c(=O)n2CCC,0.5%,1.4%,-7.4%,?,6.8%,?
Cc1cc(C)cc(OCC(=O)Nc2nc(-c3ccccn3)cs2)c1,?,-35.7%,?,?,?,?
COc1ccc2[nH]cc(CCNC(C)=O)c2c1,25.5%,-29.2%,9.7%,2.7%,0.5%,-6.3%
CCOC(=O)c1sc(N(Cc2ccccc2)C(=O)COC(=O)c2ccccc2O)nc1C,12.2%,1.7%,-1.1%,?,2.1%,-28.3%
O=S(=O)(Nc1cccc(-c2nnco2)c1)c1ccc(Cl)cc1,-16.3%,-9.7%,-1.2%,-19.7%,-2.9%,-8.3%
O=[N+]([O-])c1ccc2c(c1)C(N1CCN(CCO)CC1)Cc1ccc(F)cc1S2 (stereo not drawn),16.4µM*,-62.7%,?,?,16.4µM*,?
O=C(C1=C[C@@H](C2CC2)C[C@@H](OCc2ccc(CO)cc2)O1)N1CCN(Cc2ccc3c(c2)OCO3)CC1,2.4%,-20.0%,-15.3%,20.6µM*,-8.5%,?
CC(NC(=O)c1cccc(S(=O)(=O)N2CCN(C)CC2)c1)c1ccc(Cl)cc1Cl (stereo not drawn),7.5%,0.8%,-1.6%,?,-1.1%,?
Cn1c(SCc2c(F)cccc2Cl)nc2ccccc2c1=O,5.1%,1.9%,3.0%,-27.5%,7.4%,-24.8%
O=C(Cn1nnc(-c2ccccc2NC(=O)c2ccccc2)n1)Nc1ccc2c(c1)OCCO2,-26.4%,-23.3%,6.8%,-25.3%,-13.5%,?
O=C(NCc1ccc2c(c1)OCO2)Nc1ccc([N+](=O)[O-])cc1,-8.5%,-10.1%,-15.8%,4.11µM*,-24.0%,20.6µM*
CN(C)CCCN(C(=O)CCc1ccccc1)c1nc2ccc(F)cc2s1,-4.9%,-40.0%,0.0%,16.4µM*,-3.5%,-19.0%
COc1ccc(CNC(=O)c2cnn3c(C)c(Cc4c(F)cccc4Cl)c(C)nc23)cc1,·,-19.5%,-3.4%,20.6µM*,·,11.6µM*
CC(=O)O[C@H]1[C@H](C)OC=C[C@@H]1OC(C)=O,26.6%,4.3%,-26.2%,16.4µM*,12.3%,?
COc1ccc(CNC(=O)c2ccc3c(c2)NC(=O)C(CS(=O)(=O)Cc2ccccc2Cl)N3)cc1 (stereo not drawn),·,0.3%,-0.5%,?,·,?
COc1cccc(-c2cccc(-c3nc(C(=O)NCCCN4CCOCC4)cc4c3[C@H](CCO)N(S(=O)C(C)(C)C)C4)c2)c1 (stereo partly drawn),-1.3%,-14.8%,5.1%,18.4µM*,-1.0%,?
SMILES,HT1080NT lethal,HepG2 viability,TGFb inhibitor,DT40 TDP1 no CPT,HT1080 IDH1KD tx,DT40 TDP1 CPT
CCOc1ccc(CNC(=O)c2ccc(Sc3ccc(C)cc3)c(N)c2)cc1OC,·,-16.8%,?,?,·,?
COC(=O)c1cc(C)nc2c1c(C)nn2-c1ccccc1,4.8%,13.5%,-1.4%,-1.2%,6.3%,-1.0%
NS(=O)(=O)c1ccc(NC(=O)COC(=O)c2ccc(Cl)cc2[N+](=O)[O-])cc1,0.0%,4.4%,0.4%,-19.3%,1.1%,-15.5%
O=C1NC(=Nc2cccnc2)S/C1=C\c1cccc(F)c1,-5.6%,-2.5%,13.3%,13µM*,-21.6%,?
CC1CCCN(CC(=O)Nc2ccc(S(=O)(=O)N3CCCC3)cc2)C1 (stereo not drawn),-6.3%,21.9%,28.0%,13µM*,1.9%,2.6%
CC(=O)Nc1ccc(-n2nnnc2SCC(=O)Nc2cccc(NC(=O)c3ccco3)c2)cc1,-4.8%,-21.8%,6.6%,-0.5%,-21.5%,-14.6%
Cc1onc(-c2ccccc2)c1C(=O)N(Cc1ccccc1)C(C)C,?,-27.2%,-17.5%,25.9µM*,5.2%,?
C#CCN(Cc1nc(N2CCOCC2)c2ccc(Cl)cc2n1)Cc1ccco1,·,·,·,?,·,25.8%[9.04 µM]
Nc1nc(=O)n(C2OC(CO)C(O)C2O)cc1Cl (stereo not drawn),·,·,·,5.17µM*,·,?
C=CCOc1ccc(CC(=O)O)cc1Cl,·,·,·,2.3%,·,0.2%
O=c1cc(N2CCOCC2)oc2c(-c3ccccc3)cccc12,·,·,·,7.31µM*,·,8.2µM*
Cc1cc(C)c(Cn2c3ccccc3c3cnn(CC(=O)NCc4ccccn4)c(=O)c32)c(C)c1,-17.7%,-0.4%,-15.0%,23.1µM*,-23.9%,20.6µM*
Cc1ccc(-c2cc(C(=O)N/N=C/c3cccnc3)c3ccccc3n2)cc1C,?,-93.2%,?,8.2µM*,?,8.2µM*
O=C(NCCc1ccccc1)c1ccc2c(c1)CCN2S(=O)(=O)c1ccccc1,·,-2.0%,13.1%,14.6µM*,·,20.6µM*
O=C(Nc1ccc(-n2cccn2)cc1)C1CCCCN1Cc1cccc2c1OCO2 (stereo not drawn),?,19.6%,2.3%,4.61µM*,?,6.51µM*
COc1ccc(-c2c(C)nn3c(N4CCC(C(=O)NCCN(C)C)CC4)cc(C)nc23)cc1OC,?,-4.2%,33.5%,-0.8%,-19.2%,?

# Screens from PubChem.
